Screening data: PubChem BioAssay, several laboratories
An excerpt weighted towards active compounds, which were near 6.2% of everything screened.
AI-2 QS mod: modulators of Vibrio harveyi AI-2 quorum sensing system | Vibrio harveyi JMH597 AI-2 luminescence/OD600 ratio, 9 h; stronger effect = lower value; strain lacks LuxN and CqsS sensors; 0 = neutral-control median | activity change, % at 7.5 µM | 300,000 compounds, 0.4% hits | AID 2094; in the data active means activity change below about -75%, passing the limit was not always enough;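 further: luminescence divided by OD600 gain over 9 h not by final OD600 alone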
H9c2 protect: protects H9c2 cardiomyocytes from peroxide injury; H2O2 injury protection, ATPLite, 2 h; protection from H2O2 cell death, % at 20 µM; 360,000 compounds, 0.63% hits; AID 588492;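 active means compounds giving at least 50% protection of heart cells from peroxide-induced death in the single-dose screen, raw or plate-pattern-corrected value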;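 further: 0% = DMSO wells with peroxide and 100% = DMSO wells without peroxide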
AHR activator: activators of human aryl hydrocarbon receptor. 320,000 compounds, 2.5% hits. activation, % at 5 µM. AHR-responsive luciferase reporter cells, luminescence. P35869; in the data active means activation above about 47%;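 further: 0% = vehicle wells and 100% = reference agonist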
Target sequence (P35869 whole entry, looked up): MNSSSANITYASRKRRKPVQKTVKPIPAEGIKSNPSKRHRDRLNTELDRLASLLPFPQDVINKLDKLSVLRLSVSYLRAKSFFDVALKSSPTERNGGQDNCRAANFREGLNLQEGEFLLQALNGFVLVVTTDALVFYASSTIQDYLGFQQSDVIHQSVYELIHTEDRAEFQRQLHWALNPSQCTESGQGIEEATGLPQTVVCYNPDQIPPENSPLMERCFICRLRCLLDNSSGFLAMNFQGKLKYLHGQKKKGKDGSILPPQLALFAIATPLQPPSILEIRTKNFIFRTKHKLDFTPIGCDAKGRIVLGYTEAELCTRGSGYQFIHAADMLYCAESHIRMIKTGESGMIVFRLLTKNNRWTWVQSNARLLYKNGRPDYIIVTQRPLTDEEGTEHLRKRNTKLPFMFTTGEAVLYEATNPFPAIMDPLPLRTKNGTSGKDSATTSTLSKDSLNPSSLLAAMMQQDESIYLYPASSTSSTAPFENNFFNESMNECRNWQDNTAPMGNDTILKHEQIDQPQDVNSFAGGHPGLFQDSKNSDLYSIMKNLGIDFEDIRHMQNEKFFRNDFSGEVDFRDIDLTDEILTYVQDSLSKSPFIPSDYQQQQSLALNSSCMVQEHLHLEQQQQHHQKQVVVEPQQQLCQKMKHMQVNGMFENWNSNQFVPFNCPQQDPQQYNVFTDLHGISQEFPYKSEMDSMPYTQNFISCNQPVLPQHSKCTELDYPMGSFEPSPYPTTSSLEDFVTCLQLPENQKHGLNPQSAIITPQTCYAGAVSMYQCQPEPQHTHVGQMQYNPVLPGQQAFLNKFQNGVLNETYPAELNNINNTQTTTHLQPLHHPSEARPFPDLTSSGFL
GRIN3A LBD mod: modulates the human NR3A ligand-binding domain. AID 1259313. 340,000 compounds, 2.5% hits. NR3A LBD differential scanning fluorimetry, Tm shift; 0% = protein alone, 100% = glycine-bound protein. Tm shift relative to glycine control, % at 25 µM;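 active means melting temperature shift of at least 10% of the positive control shift, at one fixed dose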
SUMO Mot1 rescue: blocks SUMOylation pathway, rescuing yeast Mot1-301 growth; S. cerevisiae Mot1-301 growth rescue, ATP luminescence, 38.5C; percent above DMSO median, 100 means doubled; growth rescue, % at 18.8 µM; 320,000 compounds, 1% hits;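 active means every valid replicate shows activation above 250% relative to neutral control wells; inactive means the rest, any valid replicate at or below 250%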;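 further: OY570 slx delta 5 strain wells were the positive control but not used for scaling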
NTR1 ag: agonists of human neurotensin receptor NTR1; activation, % at 20 µM; NTR1-U2OS beta-arrestin-GFP spot imaging, agonist mode; 330,000 compounds, 0.17% hits; AID 493036; P30989;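 active means activation at or above 40% of the spot to cytoplasm intensity ratio, with at least 20 cells analyzed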;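 further: 0% = DMSO without peptide and 100% = 100 nM NTR1 peptide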
The depositor's hits bear a star; · = no result given; + = active, no number; ! = not active in a repeat.

SMILES | AI-2 QS mod | H9c2 protect | AHR activator | GRIN3A LBD mod | SUMO Mot1 rescue | NTR1 ag
C/C(=N/N1CCN(Cc2cccc3ccccc23)CC1)c1ccco1 | 30 | 1 | 1 | 2 | 3 | 0
CCCSc1cc(NCCOC(C)=O)c([N+](=O)[O-])c2nonc12 | 31 | 4 | -2 | 13* | -3 | 2
CC(C)n1nnnc1SCC(=O)Nc1cccc(F)c1 | 7 | -4 | · | 0 | · | 0
COc1cc(OC)c(OC)cc1/C=C1\CCC(C2CCCC2)C1=O (stereo not drawn) | 3 | -11 | 55* | 1 | 7 | 12
CCCCN1C(=O)C(=O)N(CC(=O)Nc2sc(CC)cc2C(=O)OCC)C1=O | 5 | 2 | 5 | 13* | -2 | 2
Cc1cccc(/C=N/NC(=O)c2ccc(NC(=O)c3ccccc3Cl)cc2)n1 | 19 | -2 | -2 | -1 | 39 | -1
Clc1ccccc1-c1nnc(-c2cccnc2)o1 | 11 | -4 | 0 | 5 | 2 | 0
COc1cc(C#Cc2c(-c3cncn3C)n(C)c3ccc(-c4cc(OC)c(OC)c(OC)c4)cc23)cc(OC)c1 | · | 34 | 40 | -7 | 30 | 3
COc1cc(C(=O)Nc2ccc(C)cn2)ccc1OCC(=O)N1CCOCC1 | · | 0 | 0 | 2 | -11 | 0
COc1ccc(OC)c([N+](=O)[O-])c1C(N)=O | 10 | 5 | -1 | 1 | 155 | 6
O=C(CSc1nc2ccccc2o1)N/N=C/c1ccccc1 | 5 | -3 | 8 | 0 | 2 | 2
COc1ccccc1C(=O)NCCC(=O)N(C)CC(=O)Nc1ccc(N2CCOCC2)cc1 | 8 | 2 | 8 | -1 | 16 | 0
Cn1c(C(=O)NCc2ccco2)cc2c(=O)[nH]c3ccccc3c21 | 12 | 10 | 2 | 24* | 37 | 2
O=C(NC(NC(=S)Nc1c(Cl)cccc1Cl)C(Cl)(Cl)Cl)OCc1ccccc1 (stereo not drawn) | 15 | -24 | 5 | 17* | 96 | 26
COc1ccc(C(=O)Nc2ccc(C(=O)Nc3cccc(C)c3)cc2)cc1 | 27 | 1 | -5 | 14* | -10 | 0
COc1ccc(Cc2nc(-c3ccc(Br)cc3)no2)cc1 | -76* | -20 | 9 | 4 | -1 | 2
Nc1n[nH]c(N)c1N=Nc1ccccc1F | 13 | 0 | 2 | 32* | 219 | 0
O=C(c1cc(-c2ccc(Cl)c(Cl)c2)on1)N1CCOCC1 | 22 | 0 | 2 | -2 | 137 | 0
CN1CCC(OC(c2ccccc2)c2ccccc2)CC1 | 22 | 6 | -1 | -1 | 321*! | 3
CCCCCNc1nc(NCCCO)c(C#N)c2c1CN(C)CC2 | 31 | 2 | 58* | 0 | -3 | 0
CN1CCN(S(=O)(=O)c2ccc(NC(=O)c3ccccc3Cl)cc2)CC1 | 21 | 0 | 0 | -1 | -12 | 1
Cc1cccc(N2CCN(C(=S)NC3CCCCC3)CC2)c1C | 8 | -3 | 1 | 2 | + | 5
Cc1ccc(/C=N/NC(=O)c2csc(C)c2)o1 | 22 | -1 | 20 | 0 | 55 | 0
Cc1cc(C(=O)OCC(=O)c2cccs2)ccc1[N+](=O)[O-] | · | -1 | · | 0 | · | 1
O=C(/C=C/c1ccc(Cl)c([N+](=O)[O-])c1)Nc1ccc(N2CCCC2)c(Cl)c1 | 28 | 9 | 2 | 17* | 25 | 1
SMILES | AI-2 QS mod | H9c2 protect | AHR activator | GRIN3A LBD mod | SUMO Mot1 rescue | NTR1 ag
Cn1nccc1C(=O)N1CCN(c2ccccc2Cl)CC1 | -1 | 5 | -2 | 3 | 4 | 1
C(=N/Nc1nccs1)/c1cccnc1 | 20 | -3 | 12 | 4 | -6 | 0
COc1cccc(Cn2c(=O)sc3ccccc3c2=O)c1 | 2 | 2 | 5 | 0 | -6 | 2
O=C(CCCOC(=O)c1ccc(O)cc1O)c1ccc(Br)cc1 | · | -9 | · | 10* | · | 7
COC(=O)c1ccc(/C=N/NC(=O)c2ccc3nc[nH]c3c2)cc1 | 27 | 1 | 1 | 11* | -9 | 0
C[C@H]1CN(c2ccccc2)C(=O)[C@@H]1CC(=O)Nc1ccc(Br)cc1 | · | -28 | · | · | · | ·
O=C(NCC1CCCO1)C(=O)N/N=C/c1cc(Cl)ccc1O (stereo not drawn) | -90* | 44 | 12 | -3 | -6 | 2
O=C1CNC(=O)c2c(nc3n2CCC3)N1 | 9 | 2 | 0 | 11* | -4 | -1
COCc1ccc(C(=O)N2CCCC(N(C)CCc3ccc(OC)c(OC)c3)C2)s1 (stereo not drawn) | 38 | 2 | -1 | 14* | 4 | 0
CC(N=Cc1cccc(O)c1O)c1ccccc1 (stereo not drawn) | 8 | 59* | 1 | -3 | -11 | 18
COc1ccc(-c2oc3ccccc3c2C#Cc2cncn2C)cc1 | · | -4 | 49* | -17 | -10 | 9
COc1ccc(NC(=O)Cn2cnc3ccccc3c2=O)cc1OC | -76* | 7 | 1 | -9 | 4 | 0
O=C(CSc1nc2ccccc2s1)Nc1ccc(Cl)c(C(=O)O)c1 | 9 | -1 | 6 | 1 | -1 | 1
CCOC(=O)c1cnc(-n2nc(C)cc2C)nc1NCc1ccc2c(c1)OCO2 | 25 | 16 | 0 | 0 | 169 | 3
NC(=O)c1ccc[n+](CC(=O)c2cccc([N+](=O)[O-])c2)c1 | 29 | 0 | 3 | 5 | 0 | 0
O=c1oc2ccccc2cc1-c1nc(-c2cccs2)cs1 | · | 16 | 62* | -6 | -4 | 3
S=c1[nH]nc(-c2cc(-c3ccccc3)n[nH]2)n1/N=C/C(Br)=C/c1ccccc1 | 22 | 0 | 8 | 17* | 539* | 23
Cc1ccc(NC(=S)Nc2ccc3cn[nH]c3c2)cc1 | 11 | -5 | 6 | 19* | -1 | 3
Cn1c(CC(=O)Nc2ccccc2)c(Sc2ccccc2)c2ccccc21 | 11 | -6 | 16 | 4 | 11 | 1
